Shown are actives, neighbours in structure and some others; about 8.3% of the full set was active somewhere.
Giardia killer – kills Giardia lamblia. Giardia lamblia trophozoite viability. activity change, % at 7.66 µM, hits read low. 340,000 compounds, 0.15% hits. AID 540267; in the data active = activity change below about -80%; inconclusive = between about -30% and that limit;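 also: parasites exposed to compound for two days anaerobically before the ATP read; % is scaled to controls: 0 for no effect and ±100 for the full control effect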
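Trophozoite viability was measured as ATP-dependent luminescence, read 15-30 min after reagent addition. Before that, parasites at 100 cells/well were exposed to compounds for 48 h, anaerobically, at 37 deg C.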
BCR signal inh – chronic active BCR signaling inhibition; ABC-DLBCL IkBa-CBG/CBR reporter, luminescence ratio, 4 h; Potency, µM (series often up to 46.1 µM), for the others: top-dose activity change, negative = inhibition, usual class: inhibitors; 340,000 compounds, 0.05% hits; active = well fitted inhibition curve with a large enough effect in the signal ratio, with a control signal flat, not every such curve was filed as active; inconclusive = small, poorly fitted or top-dose-only effect, or effect the other way, or a change in a side signal; the % refers to the signal ratio;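 also: potency is read from the fitted curve at half-maximal effect; plate controls were basal doxycycline-induced cells for no effect and cells given 10 µM MG132 for full effect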
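TMD8 human ABC-DLBCL cells with doxycycline-inducible IκBα–green luciferase fusion and unfused red luciferase, in 0.5% FBS medium; compounds up to 46 uM, 4 h at 37C. Green/red luminescence ratio, filter-overlap corrected, fitted to concentration-response curves.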
MCF10A rereplic – induces DNA re-replication in MCF 10a normal breast cells. Potency, µM (titrated, usually from 46.1 µM), without a hit: at the top dose activity, positive = re-replication, usual class: activators. 350,000 compounds, 2.9% hits. MCF 10A DNA re-replication, Hoechst nuclear intensity, 48 h; also: potency is read from the fitted curve at half-maximal effect; % of control where 0% means no effect; nearly all actives have a fitted effect of over 50% in size
Gal4-VP16 FLuc – Gal4-VP16 reporter inhibition counter-screen; Drosophila S2 Gal4-VP16 UAS-luciferase, luminescence, 20 h; 310,000 compounds, 3.5% hits; Potency, µM (highest dose often 53.6 µM), for inactives: at the highest dose activity, negative = inhibition, actives largely listed as inhibitors;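 also: Gal4-VP16 expression switched on by copper sulfate through the metallothionein promoter; potency is read from the fitted curve at half-maximal effect; % is scaled to controls: 0 for no effect and ±100 for the full control effect; nearly all actives have a fitted effect of over 50% in size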
SW480 rerep – DNA re-replication induction in SW480 cells; SW480 DNA re-replication, Hoechst DNA content imaging, 48 h; Potency, µM (highest dose often 46.1 µM), inactives show at the top dose re-replication activation, usual class: activators; 340,000 compounds, 1.8% hits; AID 624297; also: potency is read from the fitted curve at half-maximal effect; % of control where 0% means no effect; nearly all actives have a fitted effect of over 55% in size
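Quantitative HTS format with DMSO vehicle controls; 48 hr drug incubation at 37 C, then 40 min Hoechst staining and scanning imager measurement at 405 nm excitation.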
RORgamma inh – inhibitors of mouse ROR gamma transcriptional activity. P51450. Drosophila S2 Gal4-RORgamma UAS-luciferase reporter, 20 h. Potency, µM (doses to about 53.6 µM), inactives show at the highest dose activity change, negative = inhibition, usual class: inhibitors. 310,000 compounds, 5.4% hits; also: potency is read from the fitted curve at half-maximal effect; % is scaled to controls: 0 for no effect and ±100 for the full control effect; nearly all actives have a fitted effect of over 60% in size
Target sequence (P51450 whole entry, looked up, the tested form may be a part): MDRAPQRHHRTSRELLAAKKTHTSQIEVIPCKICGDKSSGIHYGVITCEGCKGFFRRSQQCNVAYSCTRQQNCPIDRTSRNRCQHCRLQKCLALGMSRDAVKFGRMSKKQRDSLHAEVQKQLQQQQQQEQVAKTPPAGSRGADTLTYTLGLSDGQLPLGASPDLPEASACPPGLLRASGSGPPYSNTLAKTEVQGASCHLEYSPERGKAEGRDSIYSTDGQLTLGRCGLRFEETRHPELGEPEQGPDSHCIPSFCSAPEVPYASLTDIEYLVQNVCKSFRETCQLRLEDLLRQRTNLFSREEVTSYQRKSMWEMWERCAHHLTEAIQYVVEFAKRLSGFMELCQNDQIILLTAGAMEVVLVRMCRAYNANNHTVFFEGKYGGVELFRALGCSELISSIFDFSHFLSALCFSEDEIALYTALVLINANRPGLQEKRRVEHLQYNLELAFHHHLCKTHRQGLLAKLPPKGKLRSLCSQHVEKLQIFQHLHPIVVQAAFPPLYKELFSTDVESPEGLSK
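Using a luciferase readout, inhibitors were identified by reduced reporter activity in Drosophila cells coexpressing a copper-inducible Gal4–ROR gamma fusion and UAS-driven Photinus luciferase, incubated 20 hr after 700 uM copper sulfate.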
Starred values were filed as active, the others as inactive; ? = inconclusive; . = not tested or not shown; [ ] = remark or other dose. Unless noted, calls follow the shape of the dose curve; as a rule, active = well fitted curve in the direction sought with a large enough effect; inconclusive = small, poorly fitted or top-dose-only effect, or another doubt; inactive = no such curve, though single readings can be large; an effect the other way counts as inactive or inconclusive.

SMILES	Giardia killer	BCR signal inh	MCF10A rereplic	Gal4-VP16 FLuc	SW480 rerep	RORgamma inh
O=C1CC(c2ccccc2)CC2=C1C=Nc1ccccc1N2 (stereo not drawn)	-2	7%	18µM*	2%	15µM*	33%
CC(C)(C)c1ccc(OCC(=O)NNC(=S)NC(=O)c2ccccc2[N+](=O)[O-])c(Br)c1	12	-3%	21µM*	16µM*	?	11µM*
CCN(CC)S(=O)(=O)c1ccc2c(c1)nc(SCC(=O)NCC1CCCO1)n2CC (stereo not drawn)	-5	5%	1%	.	-82%	.
COc1ccccc1C(=O)N/C(=C\c1cn(S(=O)(=O)N(C)C)c2ccccc12)C(=O)N1CCCC1	-12	6%	17%	0%	-2%	0%
C/C(CC(=O)Nc1cc(Cl)ccc1Cl)=N\NC(=O)COc1cccc(C)c1	11	-16%	3%	-10%	-5%	-44%
CC(C)c1ccc(/C=C/C(=O)Nc2ccc(CN3CCOCC3)cc2)cc1	-3	?	13µM*	?	?	?
O=C(c1ccco1)N1N=C(c2ccncc2)CC1(O)C(F)(F)F (stereo not drawn)	23	-15%	0%	2%	3%	10%
CCCNC(=O)C1CN(S(=O)(=O)c2ccc(Cl)s2)c2ccccc2O1 (stereo not drawn)	-10	1%	2%	.	-1%	.
COc1cccc(COC(=O)C2CC(=O)N(Cc3ccc(C)cc3)C2)c1OC (stereo not drawn)	-12	3%	0%	.	-14%	.
CC(C)(C)NC(=S)NNC(=O)[C@H]1C[C@@H]1c1ccccc1	-9	?	-1%	-23%	-6%	0.56µM*
COc1ccc(C2c3cc4c(cc3OC(N3CCOCC3)C2C)OCO4)c(OC)c1 (stereo not drawn)	-2	.	2.9µM*	.	?	.
COc1ccccc1-c1nc2ccccc2nc1-c1ccccc1	38	8%	?	8%	1%	3%
COc1ccccc1C(=O)NC(=S)Nc1ccc(N2CCN(C(=O)c3ccco3)CC2)cc1	-3	3%	9%	10µM*	-9%	-13%
N#C/C(=C\c1ccc(O)c(O)c1)C(=O)NCCCCc1ccccc1	.	.	.	32µM*	.	?
COc1ccc2c(c1)[C@H]1[C@H](CO2)[C@H](c2ccccc2)[C@]2(C)C(=O)Nc3cc(Cl)ccc3C(=O)N12	-12	?	16µM*	.	?	.
Cc1ccc(SCC(=O)Nc2ccc(C(=O)Nc3ccc(O)cc3)cc2)cc1	-6	?	-1%	-1%	-3%	-5%
Cc1cc(C)nc(/N=c2/ssnc2Cl)c1	-11	8%	?	?	5%	20µM*
N#C/C(=C\c1ccc(O)c(O)c1)C(=O)NCCc1ccccc1	-5	?	-10%	.	-9%	.
Cc1ccc(CNC(=O)C2CC(c3ccccc3F)=NO2)cc1 (stereo not drawn)	19	?	3.3µM*	17%	?	14%
C[C@@H]1CC[C@H](O)/C=C/C(=O)O[C@H](C)CC[C@H](O)/C=C/C(=O)O1	13	-5%	3%	6.3µM*	-2%	?
Cc1[nH]n(S(=O)(=O)c2ccccc2)c(=O)c1N=Nc1cccc(Cl)c1	?	8%	?	?	-18%	?
CCOc1ccccc1/C=N/Nc1nc2c(N)ncnc2n1[C@H]1O[C@@H](CO)[C@H](O)[C@@H]1O	22	?	6%	-1%	8.2µM*	-4%
Cc1ccc(C(=O)c2ncc[nH]2)cc1	7	-2%	-1%	.	-1%	.
CCN1C(=O)c2ccccc2S(=O)(=O)c2ccc(C(=O)NCCOC)cc21	4	3%	1%	4%	-4%	1%
COc1cccc(/C=C2\CCCCC2=O)c1	17	-11%	4%	-1%	74%	-19%
SMILES	Giardia killer	BCR signal inh	MCF10A rereplic	Gal4-VP16 FLuc	SW480 rerep	RORgamma inh
Cc1cccc(/C=N/NC(=O)c2c(-c3ccccc3)noc2C)c1O	37	-15%	8%	6.3µM*	?	4µM*
CCN1CCN(Cc2ccc(NC(=O)c3ccc(C)c(NC(=O)c4nccnc4N)c3)cc2C(F)(F)F)CC1	-7	?	24%	4%	-8%	20%
Cc1ccc(-c2csc(N3CCN(c4cc5c(cc4Cl)nc(C)n5CCN4CCCCC4)CC3)n2)cc1	9	4%	-10%	?	?	11µM*
COc1ccc(/C=N/Nc2ccc([N+](=O)[O-])cc2)cc1Cn1cc([N+](=O)[O-])cn1	0	?	13%	-4%	0%	-1%
CCn1c(C)c(C(C)=O)c(N2CCCC2)nc1=S	20	-2%	-128%[0.0737 µM]	1%	6%	7.9µM*
N=c1ccn(Cc2cccc(F)c2)cc1	26	3%	-3%	10µM*	?	?
O=C(Nc1nnc(C2CC2)o1)c1ccc(S(=O)(=O)N2CCc3ccccc3C2)cc1	16	2%	8%	1.8µM*	-5%	0.71µM*
CC(C)OC(=O)CC1C(=O)NCCN1C(=S)NC(=O)c1ccc(F)cc1 (stereo not drawn)	-8	1%	1%	8.9µM*	11%	3.2µM*
CC(C)(C)NC(=O)NC(=O)CSc1nncs1	-7	2%	0%	-3%	-71%	6%
CCCOc1ccc(C(=O)CCN2CCCCC2)cc1	0	1%	?	14µM*	?	?
CCOc1cc(C(=O)N(CC)CC(=O)Nc2c(F)cccc2F)ccc1OCC(=O)N1CCOCC1	7	2%	0%	.	-3%	.
CN1CCC(N(C)C(=O)c2ccc(Cl)c(S(=O)(=O)Nc3cc(Cl)ccc3Cl)c2)CC1	26	?	5%	.	-16%	.
COc1cccc(C2=NOC(C(=O)NC(C)(C)C)C2)c1 (stereo not drawn)	1	0%	-2%	-5%	-8%	-17%
O=C(CC(=O)Nc1ccccc1C(F)(F)F)Nc1ccccc1C(F)(F)F	-6	-1%	-8%	-6%	2%	12%
COC(=O)N/N=C/c1cn(CCCOc2ccccc2)c2ccccc12	-5	-6%	?	-19%	?	17%
CC(C)CNC(=S)NC1CC2CCCC(C1)N2Cc1ccco1 (stereo not drawn)	7	-23%	-12%	0%	1%	-9%
O=[N+]([O-])c1cc(Cl)cc(/C=N\Nc2ccccn2)c1O	0	4%	?	1.1µM*	3.7µM*	0.56µM*
Cc1cc2cc(CNC(=O)C3CC3)ccc2n1C	-13	?	0%	-7%	-6%	1%
C=CCCC(=O)N1CCC(n2nccc2NC(=O)c2ccccc2C)CC1	-5	1%	-3%	4%	-8%	-1%

Source: PubChem BioAssay
